# PubChem BioAssay AID560 (The Scripps Research Institute Molecular Screening Center, 2006)
# The campaign covered roughly 65,000 compounds. About 980 (1.5%) were called active.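 How the source made its calls: active means activation above the mean of all tested compounds plus 3 SD (cut at about 49% in these data); inactive means the rest.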 Many of the other results were omitted from the sample, so actives are more common in it than they were.
# Target: Nuclear receptor ROR-alpha (Homo sapiens) (UniProt P35398)
# Sequence (P35398 whole entry, looked up): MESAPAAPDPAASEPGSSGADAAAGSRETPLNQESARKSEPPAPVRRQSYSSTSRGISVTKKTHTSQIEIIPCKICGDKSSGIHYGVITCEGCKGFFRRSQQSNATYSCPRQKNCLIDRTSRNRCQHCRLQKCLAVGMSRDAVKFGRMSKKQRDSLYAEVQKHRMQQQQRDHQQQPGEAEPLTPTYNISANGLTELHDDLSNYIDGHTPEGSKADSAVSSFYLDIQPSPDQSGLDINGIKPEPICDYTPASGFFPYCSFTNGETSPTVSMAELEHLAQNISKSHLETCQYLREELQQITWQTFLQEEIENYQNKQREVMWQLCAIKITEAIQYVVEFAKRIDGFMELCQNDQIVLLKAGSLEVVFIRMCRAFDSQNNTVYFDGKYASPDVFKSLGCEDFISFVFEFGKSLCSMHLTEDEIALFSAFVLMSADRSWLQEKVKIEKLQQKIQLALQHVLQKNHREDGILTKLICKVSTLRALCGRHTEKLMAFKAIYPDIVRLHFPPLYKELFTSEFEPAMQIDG
# Assay: activators of orphan receptor RORA, primary screen, cell-based, luminescence (AID 560);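 further: 0% = DMSO-treated RORA cells and 100% = added signal equal to DMSO minus mock-transfected cells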
# Conditions: CHO-K1 Gal4-RORA LBD luciferase reporter, at 10 µM, active compounds read high, percent increase over mock-subtracted basal signal
row,Compound,activation
1,CCS(=O)(=O)n1nc(-c2ccccc2)nc1SCc1ccccc1,32.6% (inactive)
2,COc1ccc(N2CCN(C(=O)CSc3ncnc4c3cnn4-c3ccc(OC)cc3)CC2)cc1,-12.8% (inactive)
3,Cn1c(SCC(=O)OC2CCCCC2)nnc1-c1ccc(S(=O)(=O)N2CCCC2)cc1,-7.4% (inactive)
4,COc1ccc(Nc2oc(-c3ccccc3Cl)nc2C#N)cc1,98.6% (active)
5,COc1ccc(OC)c2c1sc(=NC(=O)CN1C(=O)CCC1=O)n2C,-2.8% (inactive)
6,COCc1nnc(NC(=O)CS(=O)(=O)Cc2ccccc2)s1,-0.8% (inactive)
7,CCCCSc1nnc(-c2ccc(C)cc2)o1,23.4% (inactive)
8,O=C(NC1=NCCS1)c1ccc(Cl)s1,80.1% (active)
9,COc1ccc(CCNC(=O)CN2CCC(n3nnc4cc(F)ccc43)CC2)cc1OC,-11.2% (inactive)
10,O=C(Cc1nn[nH]n1)NCCC1=CCCCC1,-13.7% (inactive)
11,O=C(NCCCN1CCCCCC1)c1ccc(N2CCCC2=O)cc1,-16.9% (inactive)
12,CCC(=O)NC(=Nc1nc2ccccc2s1)NC(=O)CC,48.7% (active)
13,O=C(C1CCN(S(=O)(=O)Cc2ccccc2)CC1)N1CCCc2ccccc21,12.2% (inactive)
14,CCN1C(=O)c2cccc3c(N)ccc1c23,-26% (inactive)
15,COc1ccc(-n2ncc3c(N4CCCc5ccccc54)ncnc32)cc1,50.2% (active)
16,CCC(=O)Oc1cccc(C(=O)Nc2ccc(-c3nnc(-c4ccco4)o3)cc2)c1,112% (active)
17,O=C(C1CCCO1)N1CCC(c2nc3ccccc3[nH]2)CC1 (stereo not drawn),-13.4% (inactive)
18,Cn1c(SCC(=O)c2cccs2)nnc1-c1ccco1,20.4% (inactive)
19,N#Cc1nc(-c2ccc(OCc3ccccc3)cc2)oc1NCCCN1CCOCC1,17% (inactive)
20,COC(=O)c1cc(C(=O)OC)cc(N2C(=O)CC(N3CCN(c4ccccc4)CC3)C2=O)c1 (stereo not drawn),15.5% (inactive)
21,O=c1oc2cc(O)ccc2cc1-c1ccc(F)cc1,61.8% (active)
22,Cc1c(NC(=O)c2coc(=O)c(Br)c2)c(=O)n(-c2ccccc2)n1C,-0.3% (inactive)
23,CCS(=O)(=O)N1CCC(C(=O)N2CCN(c3ccccc3)CC2)CC1,-6.6% (inactive)

row,Compound,activation
1,O=C(CCCn1c(SCC(=O)c2ccc(F)cc2)nc2ccccc2c1=O)NCc1ccco1,40.5% (inactive)
2,CCOCCCNS(=O)(=O)Cc1ccccc1,-16.2% (inactive)
3,COc1cc(-c2nc(-c3ccncc3)no2)cc(OC)c1OC,5.3% (inactive)
4,O=c1[nH][nH]c(=O)c2cc(N3CCCC3)ccc12,1.1% (inactive)
5,CN(C)c1ccc(CNC23CN4CN(CN(C4)C2)C3)cc1,-19.1% (inactive)
6,CCc1ccc(N2CC(C(=O)NC3=NCCS3)CC2=O)cc1 (stereo not drawn),-23.3% (inactive)
7,Cn1nnc(NC(=O)CSc2ncn[nH]2)n1,-7.4% (inactive)
8,Cc1cc(NC(=O)c2cc(-c3cccs3)on2)nn1Cc1ccc(Cl)cc1,27.5% (inactive)
9,c1ccc2c(c1)OCC(CNc1ncnc3nc[nH]c13)O2 (stereo not drawn),20.1% (inactive)
10,Cn1c(SCc2c(F)cccc2Cl)nnc1-c1cnccn1,62.8% (active)
11,Cc1ccc(C(=O)N2CCN(C3CCCCC3)CC2)s1,-13.8% (inactive)
12,Cc1cccc(NC(=O)c2ccccc2NC(=O)C(C)(C)C)n1,17.7% (inactive)
13,Fc1c(F)c(C(F)(F)F)c(F)c(F)c1N1CCN(c2ccc3nnc(C(F)(F)F)n3n2)CC1,-6.8% (inactive)
14,CCCC(=O)N=c1sc2cccc(F)c2n1C,5.7% (inactive)
15,Cc1ccc(Cc2nc(-c3cccc(C)c3)no2)cc1,51.5% (active)
16,CC1CCN(c2oc(-c3ccccc3F)nc2C#N)CC1,29% (inactive)
17,Cc1cc(Cl)c(S(=O)(=O)NCCC(=O)O)cc1OCC(N)=O,-22.1% (inactive)
18,COc1ccc2oc(=O)c(C(=O)N3CCCc4ccccc43)cc2c1,-10.5% (inactive)
19,Cc1ccsc1C(=O)OCC(=O)c1cc(C)n(CC2CCCO2)c1C (stereo not drawn),-85.1% (inactive)
20,O=C(Nc1cccc(-c2nnc(-c3ccccc3)o2)c1)C1CCCO1 (stereo not drawn),61.1% (active)
21,COc1ccc(NC(=O)c2ccc(OC)cc2)cc1,25.7% (inactive)
22,CC(Cc1cccs1)NC(=O)NC1CCCCC1 (stereo not drawn),31.7% (inactive)
23,O=C(CN1CCOCC1)N1CCCc2c1c(=O)oc1ccc(OCc3ccccc3)cc21,-15.9% (inactive)

row,Compound,activation
1,CCOC(=O)c1c(C)c(C(=O)NCCc2ccc(S(N)(=O)=O)cc2)c(C)n1CC,17.3% (inactive)
2,Cc1noc(NS(=O)(=O)c2ccc(NC(=O)C34CCC(CC3)C4)cc2)c1C,11.6% (inactive)
3,COCCCNC(=O)Cn1cc(C(=O)C2CC2)c2ccccc21,7.7% (inactive)
4,O=C(NCc1cn2ccsc2n1)Nc1cccc(Cl)c1,45.8% (inactive)
5,O=C(CSc1nnc(-c2cnccn2)n1Cc1ccco1)c1ccc(Cl)c(Cl)c1,1.4% (inactive)
6,CCOC(=O)NCc1ccc2c(c1)OCO2,-14.5% (inactive)
7,O=C(NCCN1CCOCC1)[C@H](Cc1ccccc1)N1C(=O)c2ccccc2C1=O,3.1% (inactive)
8,CCOC(=O)c1cc(NC(=O)c2cccnc2)cc(C(=O)OCC)c1,-17.2% (inactive)
9,O=C(Nc1ccc(Cl)cn1)c1cnn2cccnc12,62% (active)
10,CCS(=O)(=O)n1nc(-c2ccc(OC)cc2)nc1SC,52.4% (active)
11,COC(=O)c1ccc(NC(=O)c2ccco2)cc1,77.4% (active)
12,CC(=O)Nc1cccc(NC(=O)c2c(-c3ccccc3)noc2C)c1,-6.7% (inactive)
13,COC(=O)C1=C(C)Nc2ncnn2C1c1ccco1 (stereo not drawn),-4.4% (inactive)
14,COCCNC(=O)CN1C(=O)CSc2ncccc21,18.9% (inactive)
15,c1ccc2[nH]c(-c3nc4ccccc4[nH]3)nc2c1,14.8% (inactive)
16,C=C(C)CSc1nc(N)c2c3c(sc2n1)CCC3,56.2% (active)
17,COc1cccc(CNC(=O)C2CCN(S(=O)(=O)c3cccc4cccnc34)CC2)c1,-6.7% (inactive)
18,COCn1c(COc2ccccc2)nc2ccccc21,53.4% (active)
19,CC(=O)c1c(N)n(C)c(=O)n(C)c1=O,-5.2% (inactive)
20,Cc1ccc(OCC(=O)Nc2ccc(-c3nnc(-c4ccco4)o3)cc2)cc1,20.8% (inactive)
21,N#Cc1nc(COc2ccc(-c3ccccc3)cc2)oc1NCc1cccnc1,-0.3% (inactive)
22,N#Cc1nc(Cc2ccccc2)oc1NCCc1ccccc1,54.1% (active)
